Screening results as filed in PubChem BioAssay.
Pf Dd2 growth: qHTS Primary assay for Inhibitors of Plasmodium falciparum Dd2 growth in vitro; 4.3% of 120,000 active; Potency, µM (doses to about 28.9 µM), most hits filed as inhibitors; P. falciparum Dd2 growth, SYBR Green, 72 h; active = well fitted inhibition curve with a large enough effect; note: nearly all actives have a fitted effect of over 65% in size
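Infected erythrocytes (Dd2, 0.3% parasitemia, 2.5% hematocrit final) are added to compound in RPMI-1640/Albumax II medium, grown 72 h at 37C in low oxygen, then lysed with saponin/Triton-X containing SYBR Green and read by fluorescence.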
Of the large screens only hits and unclear results are named; the others gave an inactive call. Only a selection was taken, and hits are over-represented in it overall.

CCOc1ccc(-n2c(-c3ccccc3)c(C)n3c4c(=O)n(C)c(=O)n(C)c4nc23)cc1	none
Cc1cc(C(=O)N[C@@H]2CN(c3ccncn3)C[C@H]2CN(C)C)n[nH]1	none
COc1cccc2c1ccn2CCNC(=O)Cn1nc2c(cc1=O)CCCCC2	none
Cc1nc(-c2c3n(c(=O)n(CC(=O)Nc4ccc(Cl)cc4F)c2=O)CCCC3)no1	none
Cc1noc(C2CC3(CCN(C(=O)COc4ccc(F)cc4)CC3)CN2C)n1 (configuration not stated)	none
COC[C@@H]1CN(C(=O)c2ccoc2C)C[C@H]1c1nc(C2CC2)no1	none
O=C(Cc1c[nH]c2ncc(-c3ccc(Oc4ccccc4)cc3)cc12)N1CCOCC1	none
Cc1noc(-c2cn(C3CCN(C(=O)c4cccc(F)c4)C3)nn2)n1 (configuration not stated)	none
Cc1cc(N2CCN(C)CC2)nc2ccc(NC(=O)Nc3cccc(Cl)c3)cc12	Pf Dd2 growth 1µM
CCc1ccc2oc(C(=O)Nc3nonc3CC)c(C)c2c1	none
CCN(CC)S(=O)(=O)c1ccc2oc(C(=O)NCc3ccccc3OC)c(C)c2c1	Pf Dd2 growth 7.94µM
COc1ccc(-c2nc3cc(C)ccc3cc2CN2CCCC(CO)C2)cc1OC (configuration not stated)	none
O=C(c1cnccn1)N1CCC(n2cc(-c3nc(-c4ccccc4)no3)nn2)CC1	none
O=C(C1CCCC1)N1CC2(CCCN(Cc3c[nH]c4ccccc34)C2)Cc2ccccc21 (configuration not stated)	Pf Dd2 growth 7.08µM
CC(C)OCCCNC(=O)c1ccc(CSc2nc3cccnc3n2Cc2ccccc2)cc1	none
Cc1ccc2occ(CC(=O)N(Cc3ccc(N(C)C)cc3)C3CCS(=O)(=O)C3)c2c1 (configuration not stated)	none
CCOC(=O)c1ccc(NC(=O)c2c(NCc3cccs3)sc3c2CCCCC3)cc1	Pf Dd2 growth 10µM
FC(F)(F)CN1C2CCC1CN(c1cnc3ccccc3c1)C2	none
CN1Cc2nc(Nc3ccc(C(F)(F)F)cc3)ccc2OCC1=O	none
O=C(c1ccc2c(c1)N(Cc1ccccc1F)C(=O)c1ccccc1S2=O)N1CCN(c2ccccc2)CC1 (configuration not stated)	none
Cc1c(CC(=O)NC2CCOC2=O)c2c(n1Cc1ccccc1F)CCCC2=O (configuration not stated)	none
CN(Cc1ccccc1C(F)(F)F)CC1CCCCC1	none
Cc1cnc(C(=O)NC2C[C@H]3CC[C@@H](C2)N3C(=O)C2CCOCC2)cn1 (some centres not stated)	none
COC[C@@H]1CN(C(=O)c2cc(C)nn2C)C[C@H]1c1ccncc1	none
O=C(CC1CCCN(c2cnn(CC3CC3)c(=O)c2)C1)NCc1cccc(F)c1 (configuration not stated)	none
COc1ccc(CN[C@H]2[C@H](O)[C@@H](N3CCC(C(N)=O)CC3)[C@@H]3OC[C@H]2O3)cc1	none
CCC(=O)N1CCCC(c2nc(-c3cccnc3)no2)CCNC(=O)CC1 (configuration not stated)	none
CCOc1ccc(CN2C(=O)c3ccccc3Sc3ccc(C(=O)NCc4ccco4)cc32)cc1	Pf Dd2 growth 5.01µM
Cc1ccc(N2CCC3(CCCN3Cc3ccc4nsnc4c3)CC2)nn1	Pf Dd2 growth 13µM
O=C(NCCn1cccn1)c1cccc(S(=O)(=O)NC2CCNCC2)c1	none
O=C(c1ccccc1F)N1CCC(c2nn(-c3ccccc3)c(=O)[nH]2)CC1	none
CC[C@H](C(=O)N1CCC2(CC1)Nc1ccccc1NC2=O)c1ccccc1	none
COc1ccccc1Cn1cnc2cccnc21	none
CC(C)(C)CCN1CCCC(COc2ccccc2C(=O)N2CCCC2)C1 (configuration not stated)	none
Cc1ncccc1OC1(C(=O)O)CCN(C(=O)Cc2ccn(C)c2)CC1	none
CC1=C(C(=O)Nc2cccnc2)C(c2ccc(Cl)cc2)n2nc(-c3ccccc3)nc2N1 (configuration not stated)	none
CN(C)C[C@@H]1CN(c2ccccn2)C[C@H]1NC(=O)NC(C)(C)C	none
COc1cc(NC(=O)CSc2c3c(nc4ccccc24)CCC3)cc(OC)c1OC	none
Cn1ccnc1CN1CCOC[C@H]1c1ncc(-c2cccc(Cl)c2)[nH]1	Pf Dd2 growth 5.01µM
NCC1Cn2cccc2C(=O)N1Cc1ccccc1 (configuration not stated)	none
COc1ccc(NC(=O)c2c(NC(=O)COc3ccccc3)sc3c2CCC(C)C3)cc1 (configuration not stated)	none
O=C(Nc1ccc(-c2nnc3n2CCCC3)cc1)C1CC1	none
COCc1noc(CC2CCOC3(CCN(C(=O)c4ccc5[nH]ccc5c4)CC3)C2)n1 (configuration not stated)	none
O=C(NC1CC1)c1ccc2c(c1)OCCN(c1cccc(OC(F)(F)F)c1)C2	Pf Dd2 growth 3.5µM
O=C(O)c1ccc(CN2Cc3[nH]cnc3C[C@H]2c2nc(-c3ccc(F)cc3)no2)cc1	none
CC(C)CNC(=O)N1CCCC(c2nc(-c3cccnc3)no2)CCNC(=O)CC1 (configuration not stated)	none
Cc1cc(C(=O)N[C@H](C)c2onc(C)c2C(=O)O)no1	none
CCOc1ccc(-c2cn3c(n2)sc2cc(C(=O)NC4CCCc5ccccc54)ccc23)cc1 (configuration not stated)	none
CCn1c2ccccc2c2nnc(N3CCN(c4cccc(Cl)c4)CC3)nc21	none
Cc1cccc(NC(=O)Cc2csc(COc3cccc(C)c3)n2)c1	none
O=C(N[C@H](Cc1ccccn1)C1CC(O)C1)c1scc2c1OCCO2 (some centres not stated)	none
CCOC(=O)N1CCc2c(sc(NCc3sccc3C)c2C(=O)Nc2cc(Cl)ccc2OC)C1	none
COc1cccc(C2C(C(=O)Nc3ccc(Cl)cc3)=C(C)Nc3c(C(=O)Nc4ccccc4)cnn32)c1OC (configuration not stated)	Pf Dd2 growth 13µM
FC(F)(F)Oc1ccc2c(c1)NC(c1ccncc1)=NC(c1cccs1)=N2	none
COCCOC1CCN(C(=O)c2ccc(OC)nc2)CC1	none
O=C(CCc1ccccc1)N(Cc1cccnc1)c1nc2c(F)cc(F)cc2s1	Pf Dd2 growth 10µM
COc1ccc(C2C=C(c3ccccc3)Nc3nc(NC(=O)/C=C/c4ccc(Cl)cc4)nn32)cc1 (configuration not stated)	Pf Dd2 growth 10µM
CCc1ccc(CNC(=O)c2nn(-c3ccc(C)cc3)c(=O)c3c2c2ccccc2n3C)cc1	none
Cc1noc(C)c1S(=O)(=O)N[C@@H]1C[C@H](Cn2cc(-c3cccnc3)nn2)[C@@H](O)[C@H]1O	none
CC(C)CC(=O)Nc1cccc(-c2nc3ccccc3[nH]2)c1	none
COc1ccc(NC(=O)Cn2nc3n(c2=O)CCCCC3)cc1OC	none
COc1ccc(S(=O)(=O)N2CCN(C(=O)c3cc(-c4ccc(Br)cc4)n[nH]3)CC2)cc1OC	none
CCOCCCN(Cc1ccco1)C(=O)c1cc2c(=O)[nH]c3ccc(C)cc3c2s1	Pf Dd2 growth 10µM
COc1ccc(-c2cn3c(n2)sc2cc(C(=O)NCc4ccccc4OC)ccc23)cc1	none
Cc1cccnc1CN(C)c1cc(C2CC(O)C2)ncn1 (configuration not stated)	none
Cc1[nH]nc(CCC(=O)N2CCC3(CCC(=O)N(CC4CC4)C3)CC2)c1C	none
Cc1ccc(CNC(=O)c2ccc3nccn3c2)o1	none
O=C(O)[C@@H]1CN(S(=O)(=O)N2CCOCC2)C[C@H]1c1cccnc1	none
COCCNC(=O)C1COC2(CCN(C(=O)c3cccc(OC)c3)CC2)N1C(=O)c1ccc(F)cc1 (configuration not stated)	none
